CBX7 AlphaScr = inhibitors of human CBX7 binding to H3K27me3 peptide. actives 1.1% (n = 66,000). normalised signal (fraction of DMSO) (concentration not given with the values). AlphaScreen His6-CBX7 / biotin-H3K27me3 peptide binding; hits give low values; in the data active = normalised signal below about 0.5
Target sequence (O95931 whole entry, looked up): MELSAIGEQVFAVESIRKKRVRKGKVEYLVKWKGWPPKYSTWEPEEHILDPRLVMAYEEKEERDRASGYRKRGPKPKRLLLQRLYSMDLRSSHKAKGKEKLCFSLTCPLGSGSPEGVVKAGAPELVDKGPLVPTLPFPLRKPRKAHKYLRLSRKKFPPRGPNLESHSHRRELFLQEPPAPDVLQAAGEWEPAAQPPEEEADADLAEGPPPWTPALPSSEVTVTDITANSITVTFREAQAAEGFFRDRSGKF
* = called active by the depositor. Many of the other results were omitted from the sample, so hits are more common in it than they were.

`O=C(Nc1nc(-c2ccccn2)cs1)c1cccc(Oc2ccccc2)c1` gave CBX7 AlphaScr 0.039*.
For Cc1nc2sccn2c1-c1csc(Nc2ccc(Cl)cc2)n1 the results were CBX7 AlphaScr 0.754.
`COc1ccc(-c2csc(Nc3ccc(N)cc3)n2)cc1` gave CBX7 AlphaScr 0.408*.
For Cc1c(C)n(CC(O)CNCCO)c2ccccc12 (stereo not drawn) the results were CBX7 AlphaScr 0.917.
Screening CCc1ccc(NC(=O)c2cnn(-c3ccc(C)cc3)c2C2CCN(C(=O)OC(C)(C)C)CC2)cc1 returned CBX7 AlphaScr 0.918.
`CC1CCN(c2oc(COc3ccc(Cl)cc3)nc2C#N)CC1` gave CBX7 AlphaScr 0.356*.
For COc1ccc(-c2nc(-c3cccs3)c(-c3cccs3)[nH]2)cc1OC the results were CBX7 AlphaScr 0.446*.
`O=C(CCc1nc(-c2ccccc2F)no1)NCC1(c2ccccc2)CCCC1` gave CBX7 AlphaScr 1.13.
For Cc1ccccc1Cn1c(CCCNC(=O)c2ccccc2)nc2ccccc21 the results were CBX7 AlphaScr 1.05.
For COc1ccc(OC)c(NC(=O)c2c(NCc3cccs3)sc3c2CCCC3)c1 the results were CBX7 AlphaScr 0.593.
For Cc1ccccc1OCCCCCc1c(C)n[nH]c1C the results were CBX7 AlphaScr 0.975.
`COc1ccc(NC(=O)c2c(NCc3sccc3C)sc3c2CCCCC3)c(OC)c1` gave CBX7 AlphaScr 0.52.
For CCCn1cnc2cc(NCc3ccc(OC)cc3OC)ccc21 the results were CBX7 AlphaScr 0.878.
COc1ccc(C)cc1N(C)C(=O)CCc1nc(-c2ccc(C)cc2)no1 was read as CBX7 AlphaScr 0.994.
For CC(=O)Nc1ccc2nc(NC(=O)c3ccc(C)cc3)sc2c1 the results were CBX7 AlphaScr 0.844.
`Cc1ccc(C)c(NCC(O)Cn2c3ccccc3c3ccccc32)c1` (stereo not drawn) gave CBX7 AlphaScr 0.681.
`COc1cc(C)c(S(=O)(=O)NCCc2c(C)[nH]c3ccc(F)cc23)cc1C` gave CBX7 AlphaScr 0.949.
Cc1ccccc1Nc1c(-c2cc(Br)ccc2F)nc2ccc(Cl)cn12 was read as CBX7 AlphaScr 1.06.
CCN(CCCNC(=O)c1nn(-c2ccccc2OC)c(=O)c2ccccc12)c1cccc(C)c1 was read as CBX7 AlphaScr 0.481*.
`COc1ccc(CNC(=O)c2ccc3nc(N4CCC(C)CC4)sc3c2)cc1` gave CBX7 AlphaScr 0.96.
For O=C(c1cnc(N2CCN(c3ncccn3)CC2)c2ccccc12)N1CCN(c2ccccn2)CC1 the results were CBX7 AlphaScr 1.04.
`COc1cccc(CC(=O)Nc2ccc3nc(N4CCCCC4)cc(C)c3c2)c1` gave CBX7 AlphaScr 0.854.
`CCCCCn1c(C(C)NC(=O)C(C)(C)C)nc2ccccc21` (stereo not drawn) gave CBX7 AlphaScr 1.05.
Screening CCOc1ccc2nc(N3CCCC(C(=O)NCCCN4CCN(CC)CC4)C3)sc2c1 (stereo not drawn) returned CBX7 AlphaScr 0.436*.
For COc1cccc(CNc2nnc(Cc3ccncc3)c3ccccc23)c1 the results were CBX7 AlphaScr 0.988.
Screening Cc1ccccc1NC(=O)c1ccc(S(=O)(=O)N2CCCCC2)cc1 returned CBX7 AlphaScr 0.962.
Screening CCOc1ccc(NC(=O)c2c(NCc3cccs3)sc3c2CCCCC3)cc1 returned CBX7 AlphaScr 0.442*.
`Cc1cccc2nc(-c3ccncc3)c(Nc3ccc4c(c3)OCO4)n12` gave CBX7 AlphaScr 0.988.
Screening O=C(CSc1nnc(-c2c[nH]c3ccccc23)n1-c1ccc(F)cc1)N1CCCC1 returned CBX7 AlphaScr 0.981.
`CCc1ccc(-c2nc(C(=O)NCc3ccc(Cl)cc3)c(C)o2)cc1` gave CBX7 AlphaScr 0.938.
Cc1cccc(OCc2nc(C#N)c(NCCc3ccccc3)o2)c1 was read as CBX7 AlphaScr 0.667.
For O=C(C1CCC1)N1CCc2cc(S(=O)(=O)N(CCc3ccccc3)Cc3ccccc3)ccc21 the results were CBX7 AlphaScr 1.16.
Cc1ccc(Cl)cc1NC(=O)c1cc(-c2cccs2)nc2ccccc12 was read as CBX7 AlphaScr 0.966.
Cc1onc(-c2ccccc2Cl)c1C(=O)NC1CCCCC1 was read as CBX7 AlphaScr 1.08.
O=C(NC1CCCCC1)C(c1ccc(Cl)cc1)N1CCCCC1 (stereo not drawn) was read as CBX7 AlphaScr 1.04.
O=C1c2ccccc2C(Nc2ccc(Br)cc2)N1c1cccnc1 (stereo not drawn) was read as CBX7 AlphaScr 1.05.
Screening COc1ccc(/C=C/c2cc(C(F)(F)F)[nH]c(=O)n2)cc1OC returned CBX7 AlphaScr 0.878.
For CC(=O)Nc1ccc(S(=O)(=O)Nc2cccc3cccnc23)cc1 the results were CBX7 AlphaScr 0.0448*.
COc1ccc(-c2cc(CCCC(=O)Nc3cc(C)ccc3C)no2)cc1 was read as CBX7 AlphaScr 0.91.
COCCCNC(=O)CCc1c(C)nc2c(-c3ccccc3)c(C)nn2c1C was read as CBX7 AlphaScr 1.11.
`COc1ccc(-c2noc(CCC(=O)NCCN3CCOCC3)n2)cc1` gave CBX7 AlphaScr 0.998.
